CYP2C19 inhib = human CYP2C19 inhibition; P33261; CYP2C19 Supersomes, luciferin-H EGE luminescence, 30 min; inhibition, % at 5 µM; AID 778; actives 21% (n = 96,000);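 active = CYP2C19 inhibition above a set limit at 5 µM in the primary screen, cut at about 50% in these data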
Target sequence (P33261 whole entry, looked up): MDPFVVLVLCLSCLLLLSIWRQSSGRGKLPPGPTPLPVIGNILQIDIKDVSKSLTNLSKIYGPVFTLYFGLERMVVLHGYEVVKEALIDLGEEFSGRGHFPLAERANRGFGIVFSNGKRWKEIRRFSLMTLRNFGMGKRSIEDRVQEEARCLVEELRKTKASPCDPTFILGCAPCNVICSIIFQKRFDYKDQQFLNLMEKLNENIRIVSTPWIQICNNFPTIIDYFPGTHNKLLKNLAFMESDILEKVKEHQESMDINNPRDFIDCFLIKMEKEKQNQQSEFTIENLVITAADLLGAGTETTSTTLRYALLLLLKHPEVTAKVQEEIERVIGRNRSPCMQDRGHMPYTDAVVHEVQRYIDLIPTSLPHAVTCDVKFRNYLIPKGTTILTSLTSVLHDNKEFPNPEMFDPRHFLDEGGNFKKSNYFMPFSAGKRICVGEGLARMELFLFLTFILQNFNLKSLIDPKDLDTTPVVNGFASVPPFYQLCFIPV
CYP2C19 act = activators of human cytochrome P450 2C19 | activation factor at 5 µM | P33261 | 96,000 tested, under 10 active | AID 1025 | recombinant CYP2C19, luciferin-H EGE luminescence; hits give high values; 0 = fully inhibited enzyme, 1 = untreated enzyme;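 active = activation factor of at least 2 at 5 µM in the primary screen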
Cav32 inh = inhibitors of human Cav3.2 T-type calcium channel. actives 4% (n = 100,000). AID 449739. B-score at 10 µM. Cav3.2-expressing cells, Fluo-4 calcium fluorescence FDSS; hits give low values;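 active = single-dose well whose peak fluorescence ratio is a statistical outlier from its plate by either plate-standardised score or position-corrected B-score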
CYP2C9 act = activators of human CYP2C9; actives 1.4% (n = 96,000); activation factor at 5 µM; P11712; recombinant CYP2C9, luciferin-H conversion, luminescence; hits give high values; factor 1 = untreated enzyme, 0 = blocked;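 active = activation factor of 2 or more for CYP2C9 at a 5 µM dose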
CYP2C9 inh = human CYP2C9 inhibition; P11712; CYP2C9 Supersomes, luciferin-H conversion, luminescence; inhibition, % at 5 µM; actives 20% (n = 96,000); AID 777;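 active = blocking of liver enzyme CYP2C9 beyond about 50% at 5 µM, limit read from the data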
Hits are given with their value; n = inactive; x = no result given. Rows were chosen to be rich in hits. Some 27% of all compounds tested hit in one or more screens of this group.

SMILES	CYP2C19 inhib	CYP2C19 act	Cav32 inh	CYP2C9 act	CYP2C9 inh
COc1ccccc1N1CCN(C(=O)CN(c2ccccc2OC)S(=O)(=O)c2ccccc2)CC1	74.9	n	n	n	89.5
COc1ccc(NC(=O)[C@@H]2CC=C[C@@H]3CCN(C4CCCCC4)C(=O)[C@@H]32)cc1	x	x	n	x	x
Cc1ccc(N2CSC3=C(C#N)C(c4cccs4)CC(=O)N3C2)cc1 (stereo not drawn)	n	n	n	n	86
COc1cccc(OC)c1OCCCCCc1c(C)n[nH]c1C	86	n	n	n	n
Cc1ccc2c(Cl)c(C(=O)NCc3cccnc3)sc2c1	n	n	n	n	n
NC(=O)c1ncc(C(F)(F)F)cc1Oc1cccc(C(F)(F)F)c1	93	n	n	n	n
CC1(C)CC(=O)c2cnn(-c3nc4ccccc4[nH]3)c2C1	80	n	n	n	56
CCC1CCCCN1Cc1ccc(OC)c(C)c1C (stereo not drawn)	n	n	n	n	n
CCOC(=O)/C(C(N)=NC(C)C)=C(\O)c1ccccc1	x	x	n	x	x
COc1ccc(NC(=O)c2cc(C(C)C)on2)c(OC)c1	n	n	n	2.8	n
Cc1[nH]c2ccccc2c1/C=C(\C#N)S(=O)(=O)c1ccccc1	n	n	n	n	67
Oc1ccccc1C1=Nc2ncnn2C(c2ccc(F)cc2)C1 (stereo not drawn)	57	n	n	n	n
O=C(NCc1cccc(Cl)c1)c1cccnc1	n	n	n	n	n
O=C(O)CC(c1cccc2ccccc12)n1cccc1 (stereo not drawn)	n	n	n	n	50.8
CC(C)c1ccc(-c2cc(C(=O)N3N=C(C(F)F)CC3(O)C(F)F)c3ccccc3n2)cc1 (stereo not drawn)	n	n	n	n	100
O=C(c1cnn2c(C(F)(F)F)cc(-c3cccs3)nc12)N1CCN(Cc2ccccc2)CC1	x	x	n	x	x
COc1ccc(C)cc1NC(=O)CN(c1ccc(F)cc1)S(C)(=O)=O	n	n	n	n	65
CCN(CC)S(=O)(=O)c1cc(C)c(C)cc1Br	x	x	n	x	x
Cc1ccc(S(=O)(=O)N2CCCC2C(=O)Oc2ccccc2)cc1 (stereo not drawn)	75	n	n	n	n
CC(=O)c1ccc(N2C(=O)C3C(C2=O)C(C(=O)c2ccc(Cl)cc2)N2CCCC32)cc1 (stereo not drawn)	n	n	n	n	n
CC(CCc1ccccc1)NC(=O)CN1CCN(Cc2ccccc2)C1=O (stereo not drawn)	n	n	n	n	n
C[N+]1(CCOc2ccc([N+](=O)[O-])cc2)CCOCC1	n	n	n	n	n
COC(=O)Cn1cnc2ccccc2c1=O	n	n	n	n	n
Cc1ccc(NC(=S)C2=C(O)c3sccc3N(C)S2(=O)=O)cc1	n	n	n	n	95
CC(C)c1nnc(NC(=O)Cn2nc(-c3ccc4c(c3)OCCO4)ccc2=O)s1	n	n	n	n	n
SMILES	CYP2C19 inhib	CYP2C19 act	Cav32 inh	CYP2C9 act	CYP2C9 inh
O=C(COc1ccc(Br)cc1)Nc1ccncc1	100	n	n	n	97
O=C(CCS(=O)(=O)c1ccc(Cl)cc1)OCC(=O)N1CCCCC1	n	n	n	n	n
COc1ccccc1-c1nc(-c2ccc(Br)o2)no1	n	n	n	n	n
CC(=O)Nc1ccc(S(=O)(=O)NCc2ccc(C(=O)NC(C)c3ccccc3)cc2)cc1 (stereo not drawn)	n	n	n	n	91
O=C1CC(c2ccccc2)c2ccc(O)cc2O1 (stereo not drawn)	n	n	n	n	54
CCCCC1C(C#N)=C(C)NC2=C1C(=O)CC(C)(C)C2 (stereo not drawn)	90	n	n	n	86
CCC(c1nnnn1C1CCCC1)N(Cc1cccs1)Cc1cc2cc(C)ccc2[nH]c1=O (stereo not drawn)	n	n	n	2	n
CCOC(=O)c1c(NC(=O)CSc2nnc(CNc3ccc(Cl)cc3)o2)sc(C)c1C	x	x	n	x	x
CS(=O)(=O)N(CC(=O)N1CCCC1)c1cc(Cl)c(Cl)cc1Cl	90	n	n	n	n
CCc1nccn1S(=O)(=O)c1cc(Br)ccc1OC	96.8	n	n	n	n
O=C(Oc1cccc2c(OC(=O)N3CCCC3)cccc12)N1CCCC1	x	x	n	x	x
Cn1c(=O)n(Cc2ccc(F)cc2)c(=O)c2c1nc1n2CCCN1Cc1ccccc1	96	n	n	n	86
CC1CCN(C(=S)NC(=O)c2ccccc2)CC1	n	n	n	n	n
CCO[C@H]1OC(C(=O)N2CCN(Cc3ccc4c(c3)OCO4)CC2)=C[C@@H](c2ccc(C(F)(F)F)cc2)[C@@H]1CCCO	x	x	n	x	x
CCC1CCCCN1C(=O)Cn1c(=O)n(CCC(=O)NCc2ccco2)c(=O)c2sccc21 (stereo not drawn)	n	n	n	n	n

Source: PubChem
